MCF10A rereplic: DNA re-replication induction in MCF 10a cells. MCF 10A DNA re-replication, Hoechst nuclear intensity, 48 h. Potency, µM (titrated, usually from 46.1 µM), inactives show at the highest dose activity, positive = re-replication, usual class: activators. actives 2.9% (n = 350,000). AID 624296; also: potency is read from the fitted curve at half-maximal effect; % of control where 0% means no effect; nearly all actives have a fitted effect of over 50% in size
IL1B secr inh: blocks inflammasome-driven IL-1 beta release; THP-1 LPS/ATP IL-1B secretion, AlphaLISA, 16 h; hits give low values; activity change, % at 57.5 µM; actives 4.7% (n = 360,000); in the data active = activity change below about -50%; inconclusive = mostly about -30% to -49%; also: % is scaled to controls: 0 for no effect and ±100 for the full control effect
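THP-1 cells pretreated 1 hr with compounds (up to 57.5 uM final), then stimulated with LPS (250 ng/mL final) plus ATP (1.25 mM final); secreted IL-1B measured by AlphaLISA after 16 hr, decreased signal indicating inhibition.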
SW480 rerep: induces DNA re-replication in SW480 colon adenocarcinoma cells. SW480 DNA re-replication, Hoechst DNA content imaging, 48 h. Potency, µM (doses to about 46.1 µM), for inactives: top-dose re-replication activation, usual class: activators. actives 1.8% (n = 340,000); also: potency is read from the fitted curve at half-maximal effect; % of control where 0% means no effect; nearly all actives have a fitted effect of over 55% in size
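Image-based read-out: total Hoechst fluorescence of nuclei (405 nm excitation, 500-530 nm emission), with hits raising the fraction of high-intensity nuclei. SW480 colon cells incubated 48 hr with compounds at 37 C.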
RORg inh: ROR gamma (mouse) transcription inhibition | Potency, µM (series often up to 53.6 µM), without a hit: at the top dose activity change, negative = inhibition, hits mostly inhibitors | P51450 | actives 5.4% (n = 310,000) | AID 2551 | Drosophila S2 Gal4-RORgamma UAS-luciferase reporter, 20 h; also: potency is read from the fitted curve at half-maximal effect; % is scaled to controls: 0 for no effect and ±100 for the full control effect; nearly all actives have a fitted effect of over 60% in size
Target sequence (P51450 whole entry, looked up, the tested form may be a part): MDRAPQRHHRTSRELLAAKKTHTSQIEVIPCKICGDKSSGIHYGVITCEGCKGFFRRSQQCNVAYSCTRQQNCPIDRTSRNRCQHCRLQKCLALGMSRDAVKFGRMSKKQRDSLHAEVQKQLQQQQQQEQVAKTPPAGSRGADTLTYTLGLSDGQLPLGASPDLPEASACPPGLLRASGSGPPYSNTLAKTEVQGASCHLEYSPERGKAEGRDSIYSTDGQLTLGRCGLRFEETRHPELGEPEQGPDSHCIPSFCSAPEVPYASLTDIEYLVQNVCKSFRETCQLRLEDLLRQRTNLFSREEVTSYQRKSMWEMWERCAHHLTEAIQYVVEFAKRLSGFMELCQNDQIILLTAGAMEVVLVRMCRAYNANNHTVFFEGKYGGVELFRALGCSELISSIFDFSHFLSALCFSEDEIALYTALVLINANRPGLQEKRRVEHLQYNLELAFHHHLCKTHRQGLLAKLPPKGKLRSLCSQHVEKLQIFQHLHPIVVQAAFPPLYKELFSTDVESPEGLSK
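Stably transfected Drosophila Schneider cells are the test system, with ROR gamma fused to Gal4 and luciferase under UAS control; luminescence is read after 20 hr of 700 uM copper sulfate induction at ambient temperature.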
Gal4-VP16 FLuc: counter-screen for ROR gamma inhibitors: Gal4-VP16 reporter. Drosophila S2 Gal4-VP16 UAS-luciferase, luminescence, 20 h. actives 3.5% (n = 310,000). Potency, µM (highest dose often 53.6 µM), without a hit: at the top dose activity, negative = inhibition, hits mostly inhibitors. AID 2546;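 also: Gal4-VP16 expression switched on by copper sulfate through the metallothionein promoter; potency is read from the fitted curve at half-maximal effect; % is scaled to controls: 0 for no effect and ±100 for the full control effect; nearly all actives have a fitted effect of over 50% in size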
* hit, by the source's call; ? = inconclusive; nt = no result given; [ ] = dose if it differs, or a comment. Only some compounds are listed: those with a hit (about 11% of all), similar ones and a draw of the others. Unless noted, calls follow the shape of the dose curve; as a rule, active = well fitted curve in the direction sought with a large enough effect; inconclusive = small, poorly fitted or top-dose-only effect, or another doubt; inactive = no such curve, though single readings can be large; an effect the other way counts as inactive or inconclusive.

SMILES	MCF10A rereplic	IL1B secr inh	SW480 rerep	RORg inh	Gal4-VP16 FLuc
COC(=O)NC(=S)Nc1ccc(Oc2ccc(Cl)cc2Cl)c(Cl)c1	?	48	?	2.2µM*	?
CN(C(=S)Nc1ccc(Oc2ccccc2)cc1)C1CCCCC1	?	-100*	-9%	-42%[10 µM]	?
CCOc1cc(/C=C(\C#N)c2[nH]nc(N)c2C#N)ccc1O	?	-65*	-9%	20%	?
C/C=C/c1cccc(-c2nc(C(=O)NC3CCCC3)cc3c2[C@@H](CCO)N(S(=O)C(C)(C)C)C3)c1 (some centres undefined)	nt	-4	nt	nt	nt
Cc1ccc(-n2c(SCC(=O)N(C)C3CCS(=O)(=O)C3)nc3ccccc3c2=O)c(C)c1 (centres undefined)	8%	2	-2%	nt	nt
OC[C@@H]1CN(Cc2cccs2)C[C@H](n2cnc3c(NCc4ccncc4)ncnc32)O1	nt	2	nt	nt	nt
Cc1cc(/C=C2\C(=N)N3N=C(S(C)(=O)=O)SC3=NC2=O)c(C)n1Cc1ccccc1	21µM*	-10	?	23%	11%
Cc1nn(CC(=O)Nc2ccc3nc4n(c(=O)c3c2)CCCC4)c(C)c1[N+](=O)[O-]	?	-6	-26%	13%	22%
CCN1c2ccccc2N(C)C1(C)c1ccccc1 (centres undefined)	?	5	12µM*	-94%	?
O=S(=O)(Nc1ccc(-c2nnc(SCc3ccc(Cl)cc3)o2)cc1)c1ccccc1	21µM*	-79*	7%	11%	-18%
COc1cc(NC(=O)c2ccc([N+](=O)[O-])o2)ccc1NC(=O)c1ccco1	16%	-27	?	?	?
COc1cc2nc(CN3CCC(Cc4ccccc4)CC3)[nH]c(=O)c2cc1OC	6%	11	-4%	11µM*	3%
CCC(C)[C@H](NC(=O)N1CCn2c1nc1ccccc12)C(=O)NCCc1ccccc1 (some centres undefined)	13%	-59*	-10%	?	8%
Cc1ccc(S(=O)(=O)N2CCN(c3nn(C)c(=O)n(C)c3=O)CC2)cc1C	-2%	-2	-15%	nt	nt
COC(=O)c1c(C(=O)c2ccc(Br)cc2)n(C)c2ccccc12	12%	11	8%	nt	nt
O=C(NCCC(=O)N1CCN(c2cccc(Cl)c2)CC1)c1ccc(Br)cc1	?	-55*	2%	nt	nt
Cc1cccc(COCC(CC(C)C)N2CCN(C(=O)c3ccc(C(F)(F)F)cc3)CCC2=O)c1 (centres undefined)	24%	-54*	?	?	?
Cc1cc(C(=O)N/N=C/c2ccc3ccccc3c2)n[nH]1	3%	-10	9%	0%	19%
COc1ccc(-c2cc(=S)ss2)cc1	5%	nt	-4%	?	7%
COc1cc(CN(C)c2ncnc3sccc23)ccc1OC(F)F	8%	0	-5%	-3%	?
O=C(O)CCC(=O)N1CCN(c2nc(-c3ccccc3Cl)c3cc(Br)ccc3n2)CC1	21µM*	33	-1%	21%	-19%
Cc1cn(C2CC(N=[N+]=[N-])C(CO)O2)c(=O)[nH]c1=O (centres undefined)	nt	nt	nt	15%	6%
CCc1nc2ccc(C(=O)N(C)CCCN(C)C)cn2c1N(C=O)CCC(C)C	nt	17	nt	nt	nt
COc1ccc(C(=O)/C=C/NCc2ccc(C)cc2)cc1	13µM*	-4	21µM*	nt	nt
COc1cc(CNc2ncnc3c2ncn3[C@H]2CN(CCc3ccccc3)C[C@@H](CO)O2)cc(OC)c1OC	nt	-17	nt	nt	nt
SMILES	MCF10A rereplic	IL1B secr inh	SW480 rerep	RORg inh	Gal4-VP16 FLuc
CCOC(=O)C(=CNc1nc(-c2ccccc2)c(C(=O)Nc2ccc(-c3ccccc3)cc2)s1)C(=O)OCC	9.2µM*	57	3.7µM*	7%	1%
CCCCNC(=S)N/N=C/c1ccc(OCC(=O)Nc2c(C)cc(C)cc2C)c(OC)c1	?	27	-15%	?	5µM*
O=C(Nc1cccc(S(=O)(=O)N2CCCCC2)c1)c1ccccc1NS(=O)(=O)c1ccc(F)cc1	?	0	?	?	?
S=c1[nH]nc(-c2ccc3c(c2)OCO3)n1-c1ccccc1	-35%	0	3%	8.9µM*	11µM*
COc1ccc(-c2c(N)n[nH]c2C)cc1OC	-7%	0	1%	-19%	2%
Fc1ccc(-c2csc3ncnc(Nc4ccc(N5CCOCC5)cc4)c23)cc1	-2%	-58*	0%	13%	-5%
Cc1cc(C(=O)N/N=C/c2cccc3ccccc23)c(C)o1	25%	-5	?	?	-5%
OC(CNC1CCCC1)COCCOc1ccc(Br)cc1 (centres undefined)	-4%	-66*	?	9%	-7%
Cc1nn(C(C)C)c(C)c1CN1CCC(C(=O)Nc2cccc(-c3cccc(F)c3)c2)CC1	?	-52*	100%	?	-19%
Cc1csc(NC(=O)c2ccccc2)n1	7%	-7	11%	-81%	-14%
CC1=CC(=O)C2=C(C)CC[C@@H]3[C@@H](OC(=O)[C@H]3C)[C@H]12	nt	nt	nt	-17%[16.9 µM]	1%[17 µM]
Cc1ccc(Cn2ccsc2=NC(=O)CCl)cc1	?	-100*	95%[1.84 µM]	?	?
Cc1ccc(Oc2nnc(-c3ccccc3)c3ccccc23)cc1	3%	-20	4%	16%	-4%
CCOc1cc(/C=N/Nc2nc(-c3cccs3)c(NC(C)=O)s2)ccc1O	3%	-60*	-7%	-5%	-2%
O=C(Nc1c2c(nn1-c1ccc([N+](=O)[O-])cc1)CS(=O)(=O)C2)c1ccccc1F	-2%	14	-13%	8%	-8%
COc1cc2c(cc1OC)C(C)N(CCc1ccc(Cl)cc1)CC2 (centres undefined)	?	-59*	-97%	nt	nt
COc1ccc2oc(=O)c(-c3nnc(N)s3)cc2c1	11%	-84*	?	-22%	-4%
CCCn1c(C(C)Nc2nc(-c3ccc(C)cc3)cs2)nc2ccccc21 (centres undefined)	?	9	8%	5.6µM*	18µM*
CCN(CC)CCN1c2ccccc2Sc2ccc3ccccc3c21	?	-74*	18µM*	17%	-11%
Fc1cccc(CCN2C(=S)NC[C@@H]2Cc2ccccc2)c1	-8%	0	-17%	2.2µM*	7.1µM*
COC(=O)c1ccc(NC(=O)c2nc(S(=O)(=O)Cc3cccc(C)c3)ncc2Cl)cc1	11%	-103*	?	6.3µM*	4.5µM*
CC(=O)c1cccc(Nc2ccc(-c3ccccc3F)nn2)c1	0%	-23	-3%	?	-15%
CCN(CC)CCN(C(=O)/C=C/c1cccs1)c1nc2ccc(C)cc2s1	-1%	5	-5%	-18%	-18%
C[C@H]1CN([C@@H](C)CO)C(=O)c2cc(-c3cccc(C#N)c3)cnc2O[C@H]1CN(C)C(=O)c1ccccn1	nt	-3	nt	nt	nt
Cc1ccccc1N1CCN(CCC(=O)Nc2ccc(F)cc2)CC1	2%	31	18%	3%	0%
